This note sets out measurements from PubChem BioAssay (NCATS).

Each structure is given as a SMILES string. Inconclusive results are not listed. Where a call stands in place of a potency, no number is given. Calls of active or inactive are those of the source. Calls come from the whole dose curve; as a rule, active = well fitted activation curve with a large enough effect; inconclusive = small, poorly fitted or top-dose-only effect; inactive = no such curve, though single readings can be large or run the other way.

Sequence of Arylsulfatase A (Homo sapiens) (P15289 whole entry, looked up): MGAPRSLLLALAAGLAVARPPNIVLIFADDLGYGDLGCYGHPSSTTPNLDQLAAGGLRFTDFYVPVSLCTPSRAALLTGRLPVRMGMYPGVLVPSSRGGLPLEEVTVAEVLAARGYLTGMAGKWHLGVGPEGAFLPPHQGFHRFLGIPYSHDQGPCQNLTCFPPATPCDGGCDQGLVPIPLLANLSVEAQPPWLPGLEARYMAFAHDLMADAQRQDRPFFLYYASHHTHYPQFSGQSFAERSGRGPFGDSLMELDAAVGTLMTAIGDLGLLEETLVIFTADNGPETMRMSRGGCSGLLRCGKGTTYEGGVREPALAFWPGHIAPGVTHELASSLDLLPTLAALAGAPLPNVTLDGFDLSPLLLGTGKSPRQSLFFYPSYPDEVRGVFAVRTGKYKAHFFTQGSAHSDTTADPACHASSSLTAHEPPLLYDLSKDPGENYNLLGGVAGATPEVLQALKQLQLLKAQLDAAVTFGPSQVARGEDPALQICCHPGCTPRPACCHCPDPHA

This test concerns the target Arylsulfatase A (Homo sapiens) (UniProt P15289). Nature of the test: qHTS screen for enhancers of Arylsulfatase A (ASA1): LOPAC Validation Assay (AID 720538). The conditions noted are these: ASA enzyme activity, LOPAC qHTS enhancer assay; series mostly up to 57.5 µM. The method in brief:
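Read-out: fluorescence at Ex=525/Em=598 nm after 1N NaOH final stop. Patient fibroblasts carrying ASA-I179S had 48h compound exposure, then 14h room-temperature pNCS hydrolysis (0.5mM final) in lysis buffer. Signal increase = enhanced activity.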
For orientation: qHTS replaces the single test concentration by a dilution series.
Consider `CCN(CC)CCNC(=O)c1cc(S(C)(=O)=O)ccc1OC`, for which the Potency entry is “inactive”.
The entry for `c1cnc(N2CCN(Cc3ccc4c(c3)OCO4)CC2)nc1` is “inactive”; for `CC[N+](C)(C)c1cccc(O)c1` it is “inactive”; for `CCCCCCCC/C=C\CCCCCCCC(=O)NCc1ccc(O)c(OC)c1` it is “inactive”.
On to `CCN(CC)CCCN(c1ccccc1)C1Cc2ccccc2C1`, for which the Potency entry was “inactive”.
The result for `COC(=O)C1=C(C)NC(C)=C(C(=O)OCCN(C)Cc2ccccc2)C1c1cccc([N+](=O)[O-])c1` (stereo not given) reads “inactive”; that for `CN1CCN(C2=Nc3ccccc3Oc3ccc(Cl)cc32)CC1`, “inactive”.
For the compound `CC1=NS(=O)(=O)c2cc(Cl)ccc2N1`, the Potency entry was “inactive”.
For the compound `Cc1nc2sccn2c(=O)c1CCN1CCC(=C(c2ccc(F)cc2)c2ccc(F)cc2)CC1`, the Potency entry is “inactive”.
Regarding `N[C@@H](COP(=O)(O)O)C(=O)O`, the Potency result was “inactive”.
The result for `CCN(CC)CCOCCOC(=O)C1(c2ccccc2)CCCC1` reads “inactive”; that for `CC(N=C(NC#N)Nc1ccncc1)C(C)(C)C` (stereo not given), “inactive”.
`Fc1ccc(C(c2ccc(F)cc2)N2CCN(C/C=C/c3ccccc3)CC2)cc1`: the Potency entry is “inactive”.
The entry for `FC(F)(F)c1ccccc1-n1ccnc1` is “inactive”.
The result for `COc1ccc2c(c1OC)C(=O)O[C@@H]2[C@H]1c2c(cc3c(c2OC)OCO3)CCN1C` reads “inactive”.
Regarding `CCC(=O)c1ccc2c(c1)N(CCCN(C)C)c1ccccc1S2`, the Potency result was “inactive”.
The result for `CC(C)NCC(O)c1cc(O)cc(O)c1` (stereo not given) reads “inactive”.
The entry for `CC(C)[N+](C)(CCOC(=O)C1c2ccccc2Oc2ccccc21)C(C)C` is “inactive”; for `COCCc1ccc(OCC(O)CNC(C)C)cc1` (stereo not given) it is “inactive”.
Consider `CO[C@@]1(NC(=O)CSCC#N)C(=O)N2C(C(=O)O)=C(CSc3nnnn3C)CS[C@@H]21`, for which the Potency result was “inactive”.
